Laboratory results from the supplement of paper PMC10849652.
The full data set covers some 7,900 targets. This sample favours those with a hit. About 0.6% of all pairs of compound and target were hits.

Experiments:
Test in all cases: log2 fold change, soluble protein after heating vs DMSO (PISA); higher = thermal stabilisation; K562 cells, 10 uM, 30 min; active = over 0.2 and 3.5 SD of the protein, either way, in both replicates (recomputed)
IRAK-1-4 Inhibitor I = compound: C1COCCN1CCN2C3=CC=CC=C3N=C2NC(=O)C4=CC(=CC=C4)[N+](=O)[O-] [IRAK-1-4 Inhibitor I]
Outline: (§1)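 K562 cells at 2×10^6 cells/mL were exposed to 10 μM compound for 30 min, then aliquots were heated for 3 min across 48°C-58°C, pooled, and extracted in PBS containing 0.5% NP-40 at 4°C. The supernatant after 21,000xg for 90 min was taken as soluble protein and measured by TMTpro 16plex LC-MS/MS with channel sums equalised. Thermal stability is reported relative to control samples, with values from duplicates. Fold changes are given on a log2 scale.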

ibrutinib = compound: C=CC(=O)N1CCC[C@@H](n2nc(-c3ccc(Oc4ccccc4)cc3)c3c(N)ncnc32)C1 [ibrutinib]
Outline: as §1

[1] = compound: CC(=O)c1cnc2ccc(-c3cc(Cl)c(O)c(Cl)c3)nc2c1N[C@H]1CC[C@H](CN(C)C)CC1
Outline: as §1

ralimetinib = compound: CC(C)(C)Cn1c(N)nc2ccc(-c3[nH]c(C(C)(C)C)nc3-c3ccc(F)cc3)nc21 [ralimetinib]
Outline: as §1

[2] = compound: CC(C)(O)CC(=O)NCCn1ccc2ncnc(Nc3ccc(Oc4cccc(C(F)(F)F)c4)c(Cl)c3)c21
Outline: as §1

[3] = compound: CC(C)C1=C2N=C(C=C(N2N=C1)NCC3=CC=CC=C3)NCCCCCCN
Outline: as §1

[4] = compound: CC(C)C[C@@H](C=O)NC(=O)[C@H](CC(C)C)NC(=O)[C@H](CC(C)C)NC(=O)OCc1ccccc1
Outline: as §1

pinometostat = compound: CC(C)N(C[C@H]1O[C@@H](n2cnc3c(N)ncnc32)[C@H](O)[C@@H]1O)[C@H]1C[C@@H](CCc2nc3cc(C(C)(C)C)ccc3[nH]2)C1 [pinometostat]
Outline: as §1

[5] = compound: CC1=C(C(CC(=O)N1)C2=CC=C(C=C2)C(F)(F)F)C(=O)NC3=C(C=C4C(=C3)C=NN4)F
Outline: as §1

[6] = compound: CC1=C(C2=C(C=C1)C(=O)C3=CC=CC=C3N2CCCN)C
Outline: as §1

[7] = compound: CC1=C(C=C(C=C1)NC(=O)C2=CC(=CC=C2)C(C)(C)C#N)NC3=CC4=C(C=C3)N=CN(C4=O)C
Outline: as §1

[8] = compound: CC1=C(C=C(C=C1)NC(=O)C2=CC(=CC=C2)N(C)C)NC(=O)C3=CC=C(C=C3)O
Outline: as §1

[9] = compound: CC1=CC=C(C=C1)SC2=C3C=C(SC3=CN=C2)C(=O)N
Outline: as §1

[10] = compound: CC1=NC(=CC=C1)C2=C(N=C(N2)C(C)(C)C)C3=CC4=NC=CN=C4C=C3
Outline: as §1

Nexturastat A = compound: CCCCN(Cc1ccc(C(=O)NO)cc1)C(=O)Nc1ccccc1 [Nexturastat A]
Outline: as §1

vemurafenib = compound: CCCS(=O)(=O)Nc1ccc(F)c(C(=O)c2c[nH]c3ncc(-c4ccc(Cl)cc4)cc23)c1F [vemurafenib]
Outline: as §1

[11] = compound: CCCS(=O)(=O)Nc1ccc(F)c(C(=O)c2c[nH]c3ncc(Cl)cc23)c1F
Outline: as §1

[12] = compound: CCCc1cc(C)[nH]c(=O)c1CNC(=O)c1cc(-c2ccnc(N3CCN(C)CC3)c2)cc2c1cnn2C(C)C
Outline: as §1

givinostat = compound: CCN(CC)Cc1ccc2cc(COC(=O)Nc3ccc(C(=O)NO)cc3)ccc2c1 [givinostat]
Outline: as §1

barasertib = compound: CCN(CCCOc1ccc2c(Nc3cc(CC(=O)Nc4cccc(F)c4)[nH]n3)ncnc2c1)CCOP(=O)(O)O [barasertib]
Outline: as §1

Measured: log2 fold change

PIP4K2C (UniProt Q8TBX8)
UniProt Q8TBX8, sequence (Q8TBX8 whole entry, looked up): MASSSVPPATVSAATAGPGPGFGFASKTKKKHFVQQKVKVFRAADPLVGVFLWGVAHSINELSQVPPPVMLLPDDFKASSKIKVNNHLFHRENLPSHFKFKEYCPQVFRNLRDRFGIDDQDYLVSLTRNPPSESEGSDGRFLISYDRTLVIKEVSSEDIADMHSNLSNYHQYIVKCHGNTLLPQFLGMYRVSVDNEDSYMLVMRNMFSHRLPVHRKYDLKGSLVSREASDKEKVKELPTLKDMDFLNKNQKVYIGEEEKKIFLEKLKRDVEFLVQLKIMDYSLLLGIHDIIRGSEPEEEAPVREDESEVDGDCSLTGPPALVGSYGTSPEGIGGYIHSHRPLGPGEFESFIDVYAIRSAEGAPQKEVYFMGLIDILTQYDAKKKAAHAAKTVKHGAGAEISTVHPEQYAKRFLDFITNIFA
inactive: IRAK-1-4 Inhibitor I 0.607 | ibrutinib 0.064 | ralimetinib -0.019 | [2] -0.14 | [3] 0.095 | [4] 0.003 | pinometostat -0.006 | [5] -0.106 | [6] 0.018 | [7] -0.003 | [8] -0.06 | [9] 0.073 | [10] 0.007 | Nexturastat A -0.046 | vemurafenib -0.035 | [11] 0 | [12] -0.029 | givinostat -0.047 | barasertib -0.016
active: [1] 1.48

PXK (UniProt Q7Z7A4)
inactive: IRAK-1-4 Inhibitor I 0.032 | ibrutinib 0.042 | [1] -0.012 | ralimetinib 0.1 | [2] -0.023 | [3] -0.201 | [4] 0.037 | pinometostat 0.012 | [5] -0.024 | [6] 0.057 | [7] 0.017 | [8] -0.059 | [9] -0.041 | [10] 0.011 | Nexturastat A -0.018 | vemurafenib 0.017 | [11] 0.071 | [12] -0.046 | givinostat 0.022 | barasertib 0.002

PNPLA8 (UniProt Q9NP80)
inactive: IRAK-1-4 Inhibitor I -0.022 | ibrutinib -0.049 | [1] 0.151 | ralimetinib -0.005 | [2] -0.071 | [3] -0.06 | [4] 0.003 | pinometostat 0.064 | [5] -0.008 | [6] 0.043 | [7] 0.001 | [8] 0.026 | [9] 0.007 | [10] -0.027 | Nexturastat A 0.041 | vemurafenib -0.002 | [11] -0.005 | [12] 0.084 | givinostat 0.067 | barasertib 0.066

PBX2 (UniProt P40425)
UniProt P40425, sequence (P40425 whole entry, looked up): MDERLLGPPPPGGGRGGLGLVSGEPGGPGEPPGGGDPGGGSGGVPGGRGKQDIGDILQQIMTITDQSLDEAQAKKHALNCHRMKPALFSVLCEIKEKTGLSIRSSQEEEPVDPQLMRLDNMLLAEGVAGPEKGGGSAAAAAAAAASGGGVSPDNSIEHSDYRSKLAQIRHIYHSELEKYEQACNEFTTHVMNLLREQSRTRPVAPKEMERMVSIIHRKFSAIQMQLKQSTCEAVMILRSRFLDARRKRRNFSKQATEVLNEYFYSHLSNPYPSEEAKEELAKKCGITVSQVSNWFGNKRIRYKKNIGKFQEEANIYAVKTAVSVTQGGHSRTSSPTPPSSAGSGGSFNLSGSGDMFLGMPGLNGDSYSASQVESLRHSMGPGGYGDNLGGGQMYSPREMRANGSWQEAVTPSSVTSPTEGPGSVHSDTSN
inactive: IRAK-1-4 Inhibitor I -0.078 | ibrutinib 0.023 | [1] -0.122 | ralimetinib 0.04 | [2] -0.145 | [3] -0.184 | [4] 0.078 | pinometostat -0.058 | [5] 0.131 | [6] -0.005 | [7] 0.049 | [8] 0.001 | [9] 0.089 | [10] 0.165 | Nexturastat A 0.072 | vemurafenib 0.099 | [11] 0.136 | [12] 0.026 | givinostat 0.138 | barasertib 0.03

POLR2A (UniProt P24928)
active: [1] 0.342
inactive: IRAK-1-4 Inhibitor I -0.029 | ibrutinib 0.054 | ralimetinib 0.011 | [2] -0.065 | [3] 0.19 | [4] 0.005 | pinometostat -0.004 | [5] -0.046 | [6] 0.033 | [7] -0.009 | [8] -0.049 | [9] 0.064 | [10] 0.018 | Nexturastat A 0.001 | vemurafenib 0.002 | [11] 0.071 | [12] -0.023 | givinostat -0.024 | barasertib 0.024

PIK3CB (UniProt P42338)
inactive: IRAK-1-4 Inhibitor I -0.051 | ibrutinib -0.049 | [1] 0.082 | ralimetinib 0.013 | [2] -0.082 | [3] -0.082 | [4] 0.02 | pinometostat -0.069 | [5] -0.026 | [6] 0.041 | [7] -0.034 | [8] -0.009 | [9] 0.024 | [10] 0.054 | Nexturastat A 0.013 | vemurafenib 0.022 | [11] -0.001 | [12] -0.041 | givinostat 0.052 | barasertib 0.077

PRKAR2A (UniProt P13861)
active: [1] -0.696
inactive: IRAK-1-4 Inhibitor I 0.006 | ibrutinib 0.013 | ralimetinib 0.047 | [2] -0.036 | [3] -0.002 | [4] -0.023 | pinometostat 0.074 | [5] -0.06 | [6] 0.058 | [7] 0.141 | [8] 0.001 | [9] 0.011 | [10] -0.033 | Nexturastat A 0.008 | vemurafenib -0.021 | [11] -0.021 | [12] 0.019 | givinostat 0.024 | barasertib -0.001

PMPCB (UniProt O75439)
UniProt O75439, sequence (O75439 whole entry, looked up): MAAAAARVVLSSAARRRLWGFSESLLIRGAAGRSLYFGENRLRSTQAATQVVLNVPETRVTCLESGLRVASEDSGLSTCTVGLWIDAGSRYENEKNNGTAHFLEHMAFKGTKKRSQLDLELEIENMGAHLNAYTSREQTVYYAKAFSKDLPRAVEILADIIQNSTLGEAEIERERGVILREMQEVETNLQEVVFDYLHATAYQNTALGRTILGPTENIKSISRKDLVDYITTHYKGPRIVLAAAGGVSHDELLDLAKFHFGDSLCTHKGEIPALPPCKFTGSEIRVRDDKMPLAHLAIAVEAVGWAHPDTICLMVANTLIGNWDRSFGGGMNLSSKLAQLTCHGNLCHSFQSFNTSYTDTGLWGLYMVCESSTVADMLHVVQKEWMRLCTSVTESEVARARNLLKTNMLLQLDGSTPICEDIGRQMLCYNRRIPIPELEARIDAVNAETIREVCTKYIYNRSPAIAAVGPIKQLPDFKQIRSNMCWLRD
inactive: IRAK-1-4 Inhibitor I 0.035 | ibrutinib 0.008 | [1] 0.01 | ralimetinib 0.064 | [2] -0.108 | [3] 0.04 | [4] 0.012 | pinometostat -0.022 | [5] 0 | [6] 0.015 | [7] 0.012 | [8] -0.063 | [9] -0.009 | [10] 0.03 | Nexturastat A -0.07 | vemurafenib 0.06 | [11] -0.019 | [12] -0.015 | givinostat -0.042 | barasertib 0.01

PPP2R5A (UniProt Q15172)
inactive: IRAK-1-4 Inhibitor I 0.005 | ibrutinib -0.024 | [1] 0.004 | ralimetinib 0.066 | [2] -0.16 | [3] -0.193 | [4] 0.023 | pinometostat 0.025 | [5] 0.02 | [6] 0.071 | [7] -0.014 | [8] -0.039 | [9] 0.032 | [10] 0.051 | Nexturastat A -0.017 | vemurafenib 0.061 | [11] 0.146 | [12] -0.003 | givinostat 0.026 | barasertib 0.002

PELP1 (UniProt Q8IZL8)
UniProt Q8IZL8, sequence (Q8IZL8 whole entry, looked up): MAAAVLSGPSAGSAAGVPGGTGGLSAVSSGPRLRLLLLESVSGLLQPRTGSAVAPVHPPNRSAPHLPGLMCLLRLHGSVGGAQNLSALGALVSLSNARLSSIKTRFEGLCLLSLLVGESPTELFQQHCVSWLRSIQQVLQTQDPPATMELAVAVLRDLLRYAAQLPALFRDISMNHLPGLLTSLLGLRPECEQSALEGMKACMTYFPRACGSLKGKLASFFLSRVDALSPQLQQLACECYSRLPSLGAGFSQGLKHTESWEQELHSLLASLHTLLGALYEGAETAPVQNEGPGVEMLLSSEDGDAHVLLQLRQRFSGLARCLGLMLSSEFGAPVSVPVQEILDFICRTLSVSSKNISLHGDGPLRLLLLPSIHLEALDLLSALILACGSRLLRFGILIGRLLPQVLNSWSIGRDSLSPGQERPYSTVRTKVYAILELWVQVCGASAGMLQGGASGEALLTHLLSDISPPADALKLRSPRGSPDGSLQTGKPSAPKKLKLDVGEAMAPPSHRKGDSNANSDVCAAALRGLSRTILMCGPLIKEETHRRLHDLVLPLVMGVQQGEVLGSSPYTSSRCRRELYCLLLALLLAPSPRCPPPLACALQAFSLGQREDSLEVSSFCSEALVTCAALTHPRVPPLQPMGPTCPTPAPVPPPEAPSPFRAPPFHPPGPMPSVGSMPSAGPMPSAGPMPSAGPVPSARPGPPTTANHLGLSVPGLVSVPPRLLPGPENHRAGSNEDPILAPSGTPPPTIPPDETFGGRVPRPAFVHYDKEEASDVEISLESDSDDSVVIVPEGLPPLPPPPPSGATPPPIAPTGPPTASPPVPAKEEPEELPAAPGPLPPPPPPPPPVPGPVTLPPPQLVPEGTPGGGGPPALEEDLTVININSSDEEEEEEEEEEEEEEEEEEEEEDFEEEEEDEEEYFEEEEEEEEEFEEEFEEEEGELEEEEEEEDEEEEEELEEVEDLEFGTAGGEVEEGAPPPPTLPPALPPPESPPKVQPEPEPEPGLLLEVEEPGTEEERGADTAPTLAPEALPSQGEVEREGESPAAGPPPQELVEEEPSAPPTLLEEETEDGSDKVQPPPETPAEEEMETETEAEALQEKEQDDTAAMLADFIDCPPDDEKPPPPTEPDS
active: [6] -2.07
inactive: IRAK-1-4 Inhibitor I 0.017 | ibrutinib -0.017 | [1] -0.106 | ralimetinib 0.04 | [2] -0.031 | [3] 0.017 | [4] -0.019 | pinometostat 0.008 | [5] 0.029 | [7] -0.048 | [8] 0.044 | [9] 0.034 | [10] -0.02 | Nexturastat A 0.15 | vemurafenib -0.01 | [11] -0.038 | [12] -0.006 | givinostat 0.039 | barasertib -0.085

POLD1 (UniProt P28340)
UniProt P28340, sequence (P28340 whole entry, looked up): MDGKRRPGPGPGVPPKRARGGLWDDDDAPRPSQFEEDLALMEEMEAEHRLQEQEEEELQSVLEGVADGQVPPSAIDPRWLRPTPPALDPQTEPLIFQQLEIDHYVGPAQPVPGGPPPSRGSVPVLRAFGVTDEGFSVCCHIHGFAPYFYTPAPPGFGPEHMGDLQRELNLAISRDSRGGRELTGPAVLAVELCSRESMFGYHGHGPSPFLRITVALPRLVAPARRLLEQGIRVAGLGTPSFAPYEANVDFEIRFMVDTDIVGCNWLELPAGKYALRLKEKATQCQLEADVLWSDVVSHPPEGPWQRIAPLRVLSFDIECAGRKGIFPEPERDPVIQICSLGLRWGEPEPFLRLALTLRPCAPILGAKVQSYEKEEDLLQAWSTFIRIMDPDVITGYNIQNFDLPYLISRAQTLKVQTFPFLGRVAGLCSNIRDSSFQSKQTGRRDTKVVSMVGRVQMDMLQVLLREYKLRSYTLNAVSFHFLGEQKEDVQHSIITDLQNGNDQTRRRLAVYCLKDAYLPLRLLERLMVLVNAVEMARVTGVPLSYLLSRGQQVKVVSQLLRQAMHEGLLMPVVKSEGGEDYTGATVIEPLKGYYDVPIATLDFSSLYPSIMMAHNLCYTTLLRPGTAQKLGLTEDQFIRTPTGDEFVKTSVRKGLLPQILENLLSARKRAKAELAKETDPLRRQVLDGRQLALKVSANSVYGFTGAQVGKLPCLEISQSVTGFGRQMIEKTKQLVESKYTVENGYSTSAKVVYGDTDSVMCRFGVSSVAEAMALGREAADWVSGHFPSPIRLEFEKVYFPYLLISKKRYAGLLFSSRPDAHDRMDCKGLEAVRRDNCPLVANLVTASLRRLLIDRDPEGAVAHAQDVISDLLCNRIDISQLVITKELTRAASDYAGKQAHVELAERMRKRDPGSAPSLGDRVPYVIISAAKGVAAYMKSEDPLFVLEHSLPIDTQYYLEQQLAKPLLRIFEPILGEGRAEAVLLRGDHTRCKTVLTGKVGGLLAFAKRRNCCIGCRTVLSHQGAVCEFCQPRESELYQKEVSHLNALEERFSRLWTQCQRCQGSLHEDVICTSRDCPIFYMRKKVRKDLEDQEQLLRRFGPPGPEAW
inactive: IRAK-1-4 Inhibitor I -0.009 | ibrutinib 0.021 | [1] -0.081 | ralimetinib -0.02 | [2] -0.085 | [3] -0.12 | [4] 0.11 | pinometostat 0.024 | [5] -0.005 | [6] -0.011 | [7] -0.083 | [8] -0.028 | [9] 0.018 | [10] 0.022 | Nexturastat A 0.02 | vemurafenib 0.033 | [11] 0.071 | [12] 0.006 | givinostat 0.021 | barasertib 0.005

PCLAF (UniProt Q15004)
UniProt Q15004, sequence (Q15004 whole entry, looked up): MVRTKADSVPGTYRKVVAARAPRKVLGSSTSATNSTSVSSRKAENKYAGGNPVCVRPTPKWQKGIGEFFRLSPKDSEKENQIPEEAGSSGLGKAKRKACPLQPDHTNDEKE
active: [4] 0.278
inactive: IRAK-1-4 Inhibitor I 0.055 | ibrutinib 0.034 | [1] -0.061 | ralimetinib -0.012 | [2] 0.036 | [3] 0.184 | pinometostat -0.012 | [5] 0.139 | [6] -0.088 | [7] -0.119 | [8] 0.031 | [9] -0.014 | [10] -0.009 | Nexturastat A -0.002 | vemurafenib -0.097 | [11] -0.083 | [12] 0.115 | givinostat -0.061 | barasertib -0.007

PLCB3 (UniProt Q01970)
inactive: IRAK-1-4 Inhibitor I -0.013 | ibrutinib -0.026 | [1] -0.017 | ralimetinib 0.014 | [2] -0.064 | [3] -0.138 | [4] -0.003 | pinometostat 0.01 | [5] -0.022 | [6] 0.004 | [7] 0.033 | [8] -0.04 | [9] 0.021 | [10] 0.033 | Nexturastat A -0.019 | vemurafenib 0.024 | [11] 0.045 | [12] -0.032 | givinostat -0.014 | barasertib 0.018

PDCD2L (UniProt Q9BRP1)
UniProt Q9BRP1, sequence (Q9BRP1 whole entry, looked up): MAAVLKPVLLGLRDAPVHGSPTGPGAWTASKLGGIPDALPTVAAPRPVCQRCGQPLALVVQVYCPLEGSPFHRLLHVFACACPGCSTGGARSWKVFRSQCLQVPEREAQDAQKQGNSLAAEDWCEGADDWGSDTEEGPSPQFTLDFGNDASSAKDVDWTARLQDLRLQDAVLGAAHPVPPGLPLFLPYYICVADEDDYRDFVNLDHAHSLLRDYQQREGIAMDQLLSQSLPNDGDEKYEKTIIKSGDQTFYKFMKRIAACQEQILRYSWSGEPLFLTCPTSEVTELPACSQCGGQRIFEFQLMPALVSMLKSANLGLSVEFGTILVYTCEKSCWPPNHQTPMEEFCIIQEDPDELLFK
inactive: IRAK-1-4 Inhibitor I -0.034 | ibrutinib -0.006 | [1] 0.07 | ralimetinib 0.047 | [2] -0.115 | [3] 0.078 | [4] 0.042 | pinometostat 0.007 | [5] 0.065 | [6] 0.041 | [7] -0.001 | [8] -0.104 | [9] 0.052 | [10] 0.068 | Nexturastat A 0 | vemurafenib -0.038 | [11] 0.079 | [12] 0.045 | givinostat -0.088 | barasertib 0.069

PTGR2 (UniProt Q8N8N7)
UniProt Q8N8N7, sequence (Q8N8N7 whole entry, looked up): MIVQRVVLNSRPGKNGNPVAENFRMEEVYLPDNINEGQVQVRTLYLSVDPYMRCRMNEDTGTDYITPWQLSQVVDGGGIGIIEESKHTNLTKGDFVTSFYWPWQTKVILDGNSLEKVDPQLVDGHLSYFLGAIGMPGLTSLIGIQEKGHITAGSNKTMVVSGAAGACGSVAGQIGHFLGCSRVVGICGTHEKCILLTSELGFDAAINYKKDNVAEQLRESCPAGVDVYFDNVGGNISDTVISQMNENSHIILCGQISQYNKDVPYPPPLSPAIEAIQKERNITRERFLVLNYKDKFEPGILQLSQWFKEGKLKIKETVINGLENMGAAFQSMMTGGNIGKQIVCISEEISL
inactive: IRAK-1-4 Inhibitor I 0 | ibrutinib 0.321 | [1] -0.328 | ralimetinib -0.016 | [2] -0.042 | [3] 0.121 | [4] 0.001 | pinometostat 0.074 | [5] 0.005 | [6] 0.011 | [7] -0.022 | [8] -0.058 | [9] 0.022 | [10] -0.056 | Nexturastat A -0.175 | vemurafenib -0.022 | [11] -0.021 | [12] 0.234 | givinostat 0.139 | barasertib 0

PSMC3 (UniProt P17980)
UniProt P17980, sequence (P17980 whole entry, looked up): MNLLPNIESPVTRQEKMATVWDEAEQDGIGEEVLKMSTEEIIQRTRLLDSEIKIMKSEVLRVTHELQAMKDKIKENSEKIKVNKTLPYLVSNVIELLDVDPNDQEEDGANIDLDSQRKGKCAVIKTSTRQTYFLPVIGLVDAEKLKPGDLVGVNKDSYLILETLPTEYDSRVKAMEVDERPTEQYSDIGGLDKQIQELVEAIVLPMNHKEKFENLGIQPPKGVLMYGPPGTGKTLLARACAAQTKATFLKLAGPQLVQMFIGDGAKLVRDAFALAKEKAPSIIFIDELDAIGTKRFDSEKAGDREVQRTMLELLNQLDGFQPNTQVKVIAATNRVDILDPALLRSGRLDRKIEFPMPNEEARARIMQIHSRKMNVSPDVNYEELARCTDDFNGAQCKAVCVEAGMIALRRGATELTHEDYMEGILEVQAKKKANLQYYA
inactive: IRAK-1-4 Inhibitor I -0.041 | ibrutinib -0.021 | [1] 0.023 | ralimetinib 0.016 | [2] 0.007 | [3] 0.048 | [4] -0.213 | pinometostat 0.025 | [5] 0.053 | [6] 0.023 | [7] 0.013 | [8] 0.02 | [9] -0.024 | [10] -0.051 | Nexturastat A 0.034 | vemurafenib -0.063 | [11] -0.055 | [12] 0.002 | givinostat -0.034 | barasertib -0.059
